# Data: ChEMBL document CHEMBL2218924, “A broad activity screen in support of a chemogenomic map for kinase signalling research and drug discovery” (Biochem J, 2013)
# Columns and labels:
# [1] = biological target: Rho-associated protein kinase 1 (Homo sapiens) (UniProt Q13464); conditions: at 1 µM
# [2] = biological target: Rho-associated protein kinase 1 (Homo sapiens) (UniProt Q13464); conditions: at 10 µM
# [3] = biological target: Rho-associated protein kinase 2 (Homo sapiens) (UniProt O75116); conditions: at 1 µM
# Chain of Rho-associated protein kinase 2 (Homo sapiens) (O75116 whole entry, looked up): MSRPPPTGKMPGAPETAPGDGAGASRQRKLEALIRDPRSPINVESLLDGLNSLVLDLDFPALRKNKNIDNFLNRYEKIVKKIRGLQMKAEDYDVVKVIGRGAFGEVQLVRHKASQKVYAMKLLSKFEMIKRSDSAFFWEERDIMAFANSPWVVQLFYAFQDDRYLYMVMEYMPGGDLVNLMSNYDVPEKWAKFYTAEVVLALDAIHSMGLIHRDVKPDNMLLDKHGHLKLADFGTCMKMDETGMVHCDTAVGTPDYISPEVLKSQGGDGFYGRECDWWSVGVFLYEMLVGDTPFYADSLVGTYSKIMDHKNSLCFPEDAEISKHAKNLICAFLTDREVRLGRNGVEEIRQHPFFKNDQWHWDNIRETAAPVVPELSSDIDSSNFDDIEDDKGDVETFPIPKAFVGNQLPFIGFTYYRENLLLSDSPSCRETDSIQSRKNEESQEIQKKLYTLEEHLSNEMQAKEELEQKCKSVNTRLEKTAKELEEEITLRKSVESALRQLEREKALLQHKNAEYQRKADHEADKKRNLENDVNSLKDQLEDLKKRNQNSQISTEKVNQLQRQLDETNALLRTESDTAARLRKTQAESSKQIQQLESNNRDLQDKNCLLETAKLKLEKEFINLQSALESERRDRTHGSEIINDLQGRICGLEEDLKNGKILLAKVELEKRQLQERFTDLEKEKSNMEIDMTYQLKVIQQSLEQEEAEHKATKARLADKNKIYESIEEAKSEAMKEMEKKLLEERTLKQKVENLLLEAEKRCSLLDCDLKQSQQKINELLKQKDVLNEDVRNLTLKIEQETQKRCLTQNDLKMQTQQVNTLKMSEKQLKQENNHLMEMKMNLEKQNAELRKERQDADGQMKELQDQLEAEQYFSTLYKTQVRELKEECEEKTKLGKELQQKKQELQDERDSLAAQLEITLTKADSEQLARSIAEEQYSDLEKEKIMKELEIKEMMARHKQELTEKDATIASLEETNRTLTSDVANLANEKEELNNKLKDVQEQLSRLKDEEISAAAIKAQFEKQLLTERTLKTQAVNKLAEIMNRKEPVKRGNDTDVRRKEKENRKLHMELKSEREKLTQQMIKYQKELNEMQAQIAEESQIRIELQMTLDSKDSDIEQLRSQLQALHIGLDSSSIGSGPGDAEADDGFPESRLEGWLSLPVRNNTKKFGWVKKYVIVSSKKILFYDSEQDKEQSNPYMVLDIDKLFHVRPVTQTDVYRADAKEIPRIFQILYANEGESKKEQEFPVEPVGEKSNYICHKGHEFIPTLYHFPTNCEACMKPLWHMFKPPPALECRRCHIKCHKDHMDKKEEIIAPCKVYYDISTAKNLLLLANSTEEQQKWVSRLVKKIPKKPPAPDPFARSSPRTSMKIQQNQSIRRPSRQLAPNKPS
# [4] = biological target: Rho-associated protein kinase 2 (Homo sapiens) (UniProt O75116); conditions: at 10 µM
# [5] = biological target: Proto-oncogene tyrosine-protein kinase receptor Ret (Homo sapiens) (UniProt P07949); conditions: at 1 µM
# Chain of Proto-oncogene tyrosine-protein kinase receptor Ret (Homo sapiens) (P07949 whole entry): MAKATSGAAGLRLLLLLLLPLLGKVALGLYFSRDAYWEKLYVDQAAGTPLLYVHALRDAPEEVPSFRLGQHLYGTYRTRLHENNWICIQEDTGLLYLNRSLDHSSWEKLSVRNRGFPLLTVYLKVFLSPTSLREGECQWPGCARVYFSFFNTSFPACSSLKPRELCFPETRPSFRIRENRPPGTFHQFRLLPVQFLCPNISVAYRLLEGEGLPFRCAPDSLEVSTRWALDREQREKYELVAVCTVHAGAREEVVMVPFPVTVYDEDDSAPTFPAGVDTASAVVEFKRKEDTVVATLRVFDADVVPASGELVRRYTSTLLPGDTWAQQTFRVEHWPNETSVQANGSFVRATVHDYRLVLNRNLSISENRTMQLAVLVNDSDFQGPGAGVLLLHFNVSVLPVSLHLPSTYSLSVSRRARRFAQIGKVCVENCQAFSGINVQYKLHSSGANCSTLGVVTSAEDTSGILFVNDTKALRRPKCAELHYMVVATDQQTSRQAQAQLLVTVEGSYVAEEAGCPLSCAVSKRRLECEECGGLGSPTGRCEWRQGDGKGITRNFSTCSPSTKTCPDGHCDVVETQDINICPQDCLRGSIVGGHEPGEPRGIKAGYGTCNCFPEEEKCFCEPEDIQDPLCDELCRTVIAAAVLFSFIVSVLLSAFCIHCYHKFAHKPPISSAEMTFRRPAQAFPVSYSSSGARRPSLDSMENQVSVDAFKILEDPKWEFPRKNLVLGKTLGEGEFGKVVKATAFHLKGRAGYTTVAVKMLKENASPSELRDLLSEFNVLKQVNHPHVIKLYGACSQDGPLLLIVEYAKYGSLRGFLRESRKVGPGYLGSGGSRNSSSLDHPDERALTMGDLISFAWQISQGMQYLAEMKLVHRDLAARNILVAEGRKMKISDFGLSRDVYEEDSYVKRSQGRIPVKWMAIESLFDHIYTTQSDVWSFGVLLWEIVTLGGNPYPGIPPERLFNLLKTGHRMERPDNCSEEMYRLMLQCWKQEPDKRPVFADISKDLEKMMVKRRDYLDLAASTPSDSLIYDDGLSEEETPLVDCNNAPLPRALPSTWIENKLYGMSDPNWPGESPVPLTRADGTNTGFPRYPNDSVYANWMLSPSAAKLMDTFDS
# [6] = biological target: Proto-oncogene tyrosine-protein kinase receptor Ret (Homo sapiens) (UniProt P07949); conditions: at 10 µM
# [7] = biological target: Macrophage-stimulating protein receptor (Homo sapiens) (UniProt Q04912); conditions: at 1 µM
# [8] = biological target: Macrophage-stimulating protein receptor (Homo sapiens) (UniProt Q04912); conditions: at 10 µM
# [9] = biological target: Proto-oncogene tyrosine-protein kinase ROS (Homo sapiens) (UniProt P08922); conditions: at 1 µM
# [10] = biological target: Proto-oncogene tyrosine-protein kinase ROS (Homo sapiens) (UniProt P08922); conditions: at 10 µM
# Chain of Rho-associated protein kinase 1 (Homo sapiens) (Q13464 2-1354 limits assumed): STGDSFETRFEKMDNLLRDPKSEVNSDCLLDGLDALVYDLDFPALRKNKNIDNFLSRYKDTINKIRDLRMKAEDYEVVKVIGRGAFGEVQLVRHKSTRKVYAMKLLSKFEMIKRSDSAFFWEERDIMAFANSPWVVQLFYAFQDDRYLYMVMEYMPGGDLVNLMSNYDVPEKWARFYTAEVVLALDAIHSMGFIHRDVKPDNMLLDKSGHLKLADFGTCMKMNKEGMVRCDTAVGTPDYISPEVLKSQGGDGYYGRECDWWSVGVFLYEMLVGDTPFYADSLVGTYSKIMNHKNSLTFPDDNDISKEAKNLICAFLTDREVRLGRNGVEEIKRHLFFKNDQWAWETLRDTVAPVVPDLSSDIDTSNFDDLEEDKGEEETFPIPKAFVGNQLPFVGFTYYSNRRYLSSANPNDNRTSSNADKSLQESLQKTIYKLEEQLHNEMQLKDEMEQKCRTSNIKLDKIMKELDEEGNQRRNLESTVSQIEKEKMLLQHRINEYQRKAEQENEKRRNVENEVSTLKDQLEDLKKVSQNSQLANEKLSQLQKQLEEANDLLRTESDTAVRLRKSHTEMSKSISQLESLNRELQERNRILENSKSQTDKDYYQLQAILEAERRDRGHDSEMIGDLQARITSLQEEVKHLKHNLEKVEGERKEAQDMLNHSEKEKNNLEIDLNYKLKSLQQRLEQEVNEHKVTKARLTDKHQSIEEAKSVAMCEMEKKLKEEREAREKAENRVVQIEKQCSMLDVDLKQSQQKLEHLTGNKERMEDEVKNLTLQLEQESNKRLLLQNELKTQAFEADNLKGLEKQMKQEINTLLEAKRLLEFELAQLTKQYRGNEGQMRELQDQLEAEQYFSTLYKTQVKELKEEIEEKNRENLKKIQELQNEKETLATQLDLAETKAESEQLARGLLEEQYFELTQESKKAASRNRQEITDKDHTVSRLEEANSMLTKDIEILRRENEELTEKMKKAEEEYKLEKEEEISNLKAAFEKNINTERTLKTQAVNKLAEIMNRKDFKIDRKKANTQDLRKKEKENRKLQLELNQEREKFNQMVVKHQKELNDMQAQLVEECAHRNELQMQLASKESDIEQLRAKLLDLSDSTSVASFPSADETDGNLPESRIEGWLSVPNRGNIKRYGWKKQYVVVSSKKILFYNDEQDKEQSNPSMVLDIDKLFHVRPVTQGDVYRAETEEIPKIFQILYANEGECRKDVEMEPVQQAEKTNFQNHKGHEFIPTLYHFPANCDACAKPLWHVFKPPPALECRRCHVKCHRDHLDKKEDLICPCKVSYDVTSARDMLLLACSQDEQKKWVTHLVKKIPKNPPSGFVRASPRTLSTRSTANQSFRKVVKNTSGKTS
smiles,measurement,setting,value
COc1cc2ncnc(Nc3ccc(OCc4ccccc4)cc3)c2cc1OC,residual activity,[1],83%
same,residual activity,[2],96%
same,residual activity,[3],119%
same,residual activity,[4],97%
same,residual activity,[5],75%
same,residual activity,[6],89%
same,residual activity,[7],88%
same,residual activity,[8],80%
same,residual activity,[9],108%
same,residual activity,[10],101%
c1cc(-c2cnn3cc(-c4ccc(OCCN5CCCCC5)cc4)cnc23)ccn1,residual activity,[1],117%
same,residual activity,[4],40%
same,residual activity,[5],51%
same,residual activity,[6],5%
same,residual activity,[7],104%
same,residual activity,[8],83%
O=C1Nc2ccc3ncsc3c2/C1=C/c1c[nH]cn1,residual activity,[1],59%
same,residual activity,[2],23%
same,residual activity,[3],5%
same,residual activity,[4],1%
same,residual activity,[5],9%
same,residual activity,[6],0%
same,residual activity,[7],60%
same,residual activity,[8],11%
same,residual activity,[9],88%
same,residual activity,[10],87%
COC(=O)[C@@]1(O)C[C@H]2O[C@]1(C)n1c3ccccc3c3c4c(c5c6ccccc6n2c5c31)C(=O)NC4,residual activity,[1],50%
same,residual activity,[2],12%
same,residual activity,[3],15%
same,residual activity,[4],2%
same,residual activity,[5],2%
same,residual activity,[6],1%
same,residual activity,[7],33%
same,residual activity,[8],3%
same,residual activity,[9],21%
same,residual activity,[10],3%
CCc1nc(-c2ccc(OC)cc2)[nH]c1-c1ccncc1,residual activity,[1],113%
same,residual activity,[2],106%
same,residual activity,[3],107%
same,residual activity,[4],82%
same,residual activity,[5],106%
same,residual activity,[6],80%
same,residual activity,[9],105%
same,residual activity,[10],101%
COc1cc2nccc(Oc3ccc(NC(=O)Nc4cc(C)on4)c(Cl)c3)c2cc1OC,residual activity,[3],76%
same,residual activity,[4],51%
O=C1NC(=O)c2c1c1c3ccccc3n3c1c1c2c2ccccc2n1C1CCC3O1,residual activity,[2],95%
same,residual activity,[5],37%
same,residual activity,[6],34%
same,residual activity,[9],94%
same,residual activity,[10],81%
COc1ccc2c(c1)/C(=C/c1cnc[nH]1)C(=O)N2,residual activity,[1],123%
same,residual activity,[4],36%
same,residual activity,[8],65%
C[S+]([O-])c1ccc(-c2nc(-c3ccc(F)cc3)c(-c3ccncc3)[nH]2)cc1 (centres undefined),residual activity,[1],70%
same,residual activity,[2],74%
same,residual activity,[3],119%
same,residual activity,[4],100%
same,residual activity,[6],46%
same,residual activity,[7],105%
same,residual activity,[8],109%
same,residual activity,[9],117%
same,residual activity,[10],110%
CC(C)[C@H](CO)Nc1nc(Nc2cccc(Cl)c2)c2ncn(C(C)C)c2n1,residual activity,[1],115%
same,residual activity,[2],96%
same,residual activity,[3],95%
same,residual activity,[4],76%
same,residual activity,[5],91%
same,residual activity,[6],27%
same,residual activity,[7],92%
same,residual activity,[8],86%
same,residual activity,[10],96%
COc1cc(OC)c(/C=C2\C(=O)Nc3ccccc32)c(OC)c1,residual activity,[1],127%
same,residual activity,[2],126%
same,residual activity,[3],88%
same,residual activity,[4],92%
same,residual activity,[5],99%
same,residual activity,[6],92%
same,residual activity,[7],77%
same,residual activity,[8],72%
same,residual activity,[9],96%
same,residual activity,[10],63%
O=c1[nH]c2ccccc2n1C1CCN(Cc2ccc(-c3nc4cc5[nH]cnc5cc4nc3-c3ccccc3)cc2)CC1,residual activity,[1],114%
same,residual activity,[2],119%
same,residual activity,[3],103%
same,residual activity,[4],74%
same,residual activity,[5],99%
same,residual activity,[6],83%
same,residual activity,[7],103%
same,residual activity,[8],79%
same,residual activity,[9],96%
same,residual activity,[10],93%
O=[N+]([O-])/C=C/c1ccc2c(c1)OCO2,residual activity,[1],109%
same,residual activity,[2],109%
same,residual activity,[3],99%
same,residual activity,[4],79%
same,residual activity,[5],96%
same,residual activity,[6],108%
same,residual activity,[7],100%
same,residual activity,[8],93%
same,residual activity,[9],95%
same,residual activity,[10],98%
CC(C)(C)c1cc(C=C(C#N)C#N)cc(Br)c1O,residual activity,[1],102%
same,residual activity,[2],82%
same,residual activity,[3],115%
same,residual activity,[5],101%
same,residual activity,[6],108%
same,residual activity,[9],108%
same,residual activity,[10],111%
CCn1cnc2c(Nc3cccc(Cl)c3)nc(N[C@@H]3CCCC[C@@H]3N)nc21,residual activity,[1],115%
same,residual activity,[2],84%
same,residual activity,[3],78%
same,residual activity,[4],53%
same,residual activity,[5],61%
same,residual activity,[6],25%
same,residual activity,[7],85%
same,residual activity,[8],77%
same,residual activity,[9],93%
same,residual activity,[10],84%
O=C1c2ccccc2-c2nc3nnnn3nc21,residual activity,[1],112%
same,residual activity,[2],117%
same,residual activity,[5],105%
same,residual activity,[6],114%
same,residual activity,[9],103%
same,residual activity,[10],110%
N/C(=N\[N+](=O)[O-])N/N=C\c1ccc(-c2cccc([N+](=O)[O-])c2)o1,residual activity,[1],134%
same,residual activity,[4],98%
same,residual activity,[7],63%
same,residual activity,[8],63%
COc1ccc2c(c[n+](C)c3c4cc5c(cc4ccc23)OCO5)c1OC,residual activity,[1],110%
same,residual activity,[2],120%
same,residual activity,[4],82%
same,residual activity,[5],86%
same,residual activity,[7],86%
same,residual activity,[8],75%
O=S(=O)(NCCNC/C=C/c1ccc(Br)cc1)c1cccc2cnccc12,residual activity,[3],8%
same,residual activity,[4],0%
CO[C@H]1[C@@H](OC)C[C@H](C)[C@@H](OC)C2=CC(=O)C=C(NC(=O)/C(C)=C/C=C/[C@H](OC)[C@@H](OC(N)=O)/C(C)=C/[C@@H]1C)C2=O,residual activity,[3],106%
same,residual activity,[4],80%
